Screening results deposited in PubChem BioAssay by National Center for Advancing Translational Sciences (NCATS).
This is a sample that favours compounds with a hit; in the whole collection about 18% have one here.
VDR inhibitor: inhibitors of human vitamin D receptor; VDR-SRC2-3 peptide fluorescence polarization, 2 h; Potency, µM, without a hit: max response, negative = inhibition, most hits filed as inhibitors; 400,000 compounds, 0.93% hits; AID 504847
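Inhibition of the VDR/SRC2-3 peptide interaction is quantified by fluorescence polarization. Compounds (23 nl, pintool) incubate with the reagents for 2 hours at ambient room temperature.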
PLK1 PBD inh: inhibitors of human PLK1 polo-box domain binding | P53350 | Plk1 PBD binding of FITC phosphopeptide, fluorescence polarization | Potency, µM, for inactives: max response, negative = inhibition, most hits filed as inhibitors | 360,000 compounds, 2.8% hits | AID 720504; also: series mostly up to about 57 µM; nearly all actives have a fitted effect of over 65% in size
Target sequence (P53350 whole entry, looked up, the tested form may be a part): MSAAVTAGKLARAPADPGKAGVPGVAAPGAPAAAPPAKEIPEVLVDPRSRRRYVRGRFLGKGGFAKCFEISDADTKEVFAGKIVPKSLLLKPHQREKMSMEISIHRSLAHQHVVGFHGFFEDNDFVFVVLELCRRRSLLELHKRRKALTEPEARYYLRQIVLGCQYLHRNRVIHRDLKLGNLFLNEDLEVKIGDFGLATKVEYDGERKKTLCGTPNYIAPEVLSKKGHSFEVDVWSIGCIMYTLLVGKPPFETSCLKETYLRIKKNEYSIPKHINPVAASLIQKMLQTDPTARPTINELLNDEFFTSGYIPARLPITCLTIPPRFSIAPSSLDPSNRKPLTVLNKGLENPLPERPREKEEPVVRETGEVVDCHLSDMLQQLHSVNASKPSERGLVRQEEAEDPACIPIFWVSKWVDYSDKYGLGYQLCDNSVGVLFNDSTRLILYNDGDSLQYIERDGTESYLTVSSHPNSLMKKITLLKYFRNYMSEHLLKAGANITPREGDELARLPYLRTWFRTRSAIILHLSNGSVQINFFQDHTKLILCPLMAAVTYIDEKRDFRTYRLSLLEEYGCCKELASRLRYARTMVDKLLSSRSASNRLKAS
TDP1 block: blocks human tyrosyl-DNA phosphodiesterase 1 | 350,000 compounds, 0.28% hits | Potency, µM (series often up to 130 µM), for the others: top-dose activity change, negative = inhibition, actives largely listed as inhibitors | AID 485290 | Q9NUW8 | recombinant TDP1, AlphaScreen DNA substrate cleavage; also: nearly all actives have a fitted effect of over 40% in size
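E. coli-derived human Tdp1, 1 nM final. Cpd preinc 15 min RT; substrate 15 nM final, 5 min RT; AS bead mix 10 ug/ml final, 10 min RT. Signal loss = tyrosine-FITC cleavage. No-enzyme wells = max signal.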
TDP1 cell noCPT: qHTS for Inhibitors of human tyrosyl-DNA phosphodiesterase 1 (TDP1): qHTS in cells in absence of CPT. DT40 Tdp1-/- hTDP1 cells, no CPT, ATP luminescence, 48 h. Potency, µM (top dose mostly 46.2 µM), for inactives: at the top dose activity change, negative = growth inhibition, usual class: inhibitors. 420,000 compounds, 15% hits. AID 686978, 2013; also: nearly all actives have a fitted effect of over 55% in size
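Chicken DT40 Tdp1-/- cells complemented with human TDP1, screened without camptothecin (DMSO vehicle only), 400 cells/well. Compounds pin-transferred, cells incubated at 37 °C for at least 48 hr. Growth read as ATP-dependent luminescence (CellTiter-Glo, 30 min at RT).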
DT40 TDP1 CPT: DT40-hTDP1 cell growth loss with CPT; chicken DT40 Tdp1-/-;hTDP1 cells + 20 nM CPT, ATP luminescence, 48 h; Potency, µM (series often up to 46.2 µM), for the others: at the top dose activity change, negative = growth inhibition, hits mostly inhibitors; 420,000 compounds, 12% hits; AID 686979; also: nearly all actives have a fitted effect of over 55% in size
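Cell growth measured by CellTiter-Glo luminescence after a minimum 48 h, 37 C compound exposure with 20 nM CPT in Tdp1-knockout DT40 cells stably expressing hTDP1, seeded 400/well; qHTS titration format.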
GCN5L2 inh: blocks human GCN5L2 histone acetyltransferase; Q92830; GCN5L2 HAT assay, ThioGlo1 CoA-SH fluorescence; Potency, µM (series often up to 58.9 µM), for the others: top-dose activity change, negative = inhibition, usual class: inhibitors; 390,000 compounds, 0.21% hits
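Titration-based screen in which CoA formation is detected via maleimide probe ThioGlo1 (50uM) turning fluorescent on thiol reaction; substrates H3(1-25) 75uM and acetyl-CoA 70uM, GCN5L2 20nM, 20 min incubation at room temperature.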
* = called active by the depositor; u = inconclusive; x = no result shown; [ ] = dose if it differs, or a comment. Calls follow the shape of the dose curve; as a rule, active = well fitted curve in the direction sought with a large enough effect; inconclusive = small, poorly fitted or top-dose-only effect, or another doubt; inactive = no such curve, though single readings can be large; an effect the other way counts as inactive or inconclusive. % is scaled to controls: 0 for no effect and ±100 for the full control effect; potency is read from the fitted curve at half-maximal effect.

SMILES | VDR inhibitor | PLK1 PBD inh | TDP1 block | TDP1 cell noCPT | DT40 TDP1 CPT | GCN5L2 inh
COc1cccc(-c2nc(N3CCN(C)CC3)c3ccccc3n2)c1 | -5% | x | x | u | u | -13%
NC(Cc1ccc(C(F)(F)F)cc1)c1csc(Nc2ccc(S(N)(=O)=O)cc2)n1 (configuration not stated) | x | 3% | x | 21µM* | 13µM* | x
Fc1ccc(-c2csc(NC(=S)Nc3ccccc3)n2)cc1 | -12% | u | x | u | 21µM* | 3%
C=CCn1c(=O)c2c3c(sc2n2c(Nc4ccccc4)nnc12)CCCC3 | -4% | -10% | 1% | 10µM* | 8.9µM* | -5%
CCOc1ccc(S(=O)(=O)NCCCn2ccnc2)cc1 | -7% | 3% | 3% | -17% | u | -8%
COc1ccccc1N1CCN(C(=O)c2coc(=O)c(Br)c2)CC1 | 4% | -16% | 2% | 7.3µM* | 3.3µM* | -16%
CCc1ccc(C2=NN(C(C)=O)C(c3ccco3)C2)cc1 (configuration not stated) | -20% | 2% | 2% | 16µM* | u | -4%
N/C(=C\c1ccccc1)c1ccncc1 | x | x | x | u | -2% | x
COc1cc(=O)n2c(c1C(=O)NCc1ccc3c(c1)OCO3)CCN(C(=O)c1ccc(C)cc1)CC2 | x | x | x | -3% | 6% | x
Cc1c(Cl)cccc1NC(=O)C(C)n1nc(C)c2c(C)n(-c3ccccc3)nc2c1=O (configuration not stated) | 15% | x | 8% | -28% | -25% | -1%
CC(C(=O)Nc1ccccc1-c1ccccc1)N1CCN(Cc2ccccc2)CC1 (configuration not stated) | u | 17µM* | -1% | u | u | -19%
O=C(c1ccc(N2CCOCC2)c([N+](=O)[O-])c1)N1CCN(c2ccccc2)CC1 | 20% | u | x | u | u | x
COc1ccc(NS(=O)(=O)c2ccc(NC(=O)Cc3cccs3)cc2)cc1 | -17% | -23% | 4% | 15µM* | u | -8%
Cc1ccc(C(=O)CCNc2ccc(Br)cc2)o1 | u | -6% | 4% | 13µM* | 13µM* | x
Oc1ccccc1CNc1ccc2c(c1)OCCO2 | 11% | 5% | 8% | -15% | 16% | 4%
CN(C)c1ccc(CC(=O)N2CCCC(c3cc(C(=O)Nc4ccccc4)no3)C2)cc1 (configuration not stated) | x | -6% | x | u | u | x
O=c1ccn([C@@H]2O[C@H](CNCc3ccccc3OCc3ccc(Cl)cc3Cl)[C@@H](O)[C@H]2O)c(=O)[nH]1 | x | -10% | x | u | 21µM* | x
COc1ccccc1-c1c(C)nn2c(N3CCC(C(N)=O)CC3)cc(C)nc12 | -7% | 0% | 4% | -14% | -4% | -6%
Cc1cc(-n2c(C)cc(C(=O)COc3cc(F)ccc3[N+](=O)[O-])c2C)no1 | -4% | -9% | 2%[56.1 µM] | 15µM* | u | -2%
CCOC(=O)N1CCN(CCC(=O)c2ccc(Br)cc2)CC1 | 18µM* | 0.67µM* | x | 7.3µM* | 2.9µM* | -1%
CCOc1ccc(N(CCCCO)C(=S)NC(=O)c2ccc(C)c(Br)c2)cc1 | -17% | u | -1% | -12% | -1% | -7%
CN1OC[C@@H]2CN[C@H](c3cccc(Oc4ccccc4)c3)C[C@@H]21 | x | -4% | x | -1% | -4% | x
CCN(CC)c1ccc(C=Nc2ccc(C)cc2C)c(O)c1 | 2% | -4% | 4% | -27% | -22% | -7%
O=C(NC1(C(F)(F)F)N=C(c2ccccc2)N(C2CCCCC2)C1=O)c1ccc(F)cc1 (configuration not stated) | -11% | x | -3% | u | -25% | -6%
COC(=O)C12CCC(C)(c3nc4ccccc4nc31)C2(C)C (configuration not stated) | 5% | u | 0% | u | 1% | 2%
SMILES | VDR inhibitor | PLK1 PBD inh | TDP1 block | TDP1 cell noCPT | DT40 TDP1 CPT | GCN5L2 inh
Cc1nc2oc3c(NCC4CCCO4)ncnc3c2c2c1COC(C)(C)C2 (configuration not stated) | -6% | -4% | 0% | -1% | 0% | -8%
COc1ccc(NC(=O)c2cc(-c3cc(Cl)ccc3C)n[nH]2)cn1 | x | -16% | x | u | 23µM* | x
COc1ccc(S(=O)(=O)N2CCN(c3ccc(F)cc3)CC2)cc1C(=O)N1CCCC1 | 6% | -8% | 2% | u | -18% | -6%
COc1ccc(-c2noc(N3CCC(C(=O)NCCCN4CC(C)CC(C)C4)CC3)n2)cc1 (configuration not stated) | -3% | -12% | 3% | u | 3.7µM* | -1%
CC(C)(C)NC(=O)CC1C[C@H](C(=O)N2CCCCC2)[C@@]2(C)c3[nH]c4ccccc4c3CCN2C1=O (some centres not stated) | -7% | -23% | 3% | u | -28% | -6%
CC(=O)Nc1ccc(S(=O)(=O)Nc2ccc(=O)n(Cc3ccc(Cl)c(Cl)c3)c2)cc1 | -6% | 2% | -1% | -1% | 1% | -3%
O=S(=O)(c1ccc(F)cc1)N1CCc2ccccc2C1 | -23% | -7% | 1% | -15% | 5% | 3%
CC1=C(c2ccc(Cl)cc2)S(=O)(=O)NC1=NCCCN1CCN(c2cc(C)ccc2C)CC1 | 14% | x | 9% | 5.2µM* | 2.6µM* | -6%
CCOC(=O)c1cc(CC)sc1NC(=O)C1CC(=O)NN1Cc1ccccc1 (configuration not stated) | -12% | -8% | 5% | 16µM* | u | -22%
Cc1cc(C(=O)OCC(=O)NC2CCCC2)c2ccccc2n1 | -1% | -1% | -4% | 10% | 2% | -1%
CC(=O)c1ccc(OCc2cc(C(=O)N(C)C(C)c3ccon3)no2)cc1 (configuration not stated) | -21% | -12% | x | 18µM* | u | x
CC(C)=CCC/C(C)=C/CNC(=O)CC1C[C@H](C(=O)N(C(C)C)C(C)C)[C@@]2(C)c3[nH]c4ccccc4c3CCN2C1=O (some centres not stated) | 4% | -6% | 0% | 23µM* | 16µM* | -17%
O=C(Nc1ccc(NC(=S)NC(=O)c2cccs2)cc1)c1ccccc1 | -13% | -4% | 1% | -19% | -19% | 1%
O=C(NCc1ccccn1)C1CCN(S(=O)(=O)c2cc(Cl)ccc2Cl)CC1 | -4% | -1% | 6% | -11% | 3% | 2%
O=C(CSc1ncc(-c2ccccc2)[nH]1)Nc1ccc(Cl)cc1 | 0% | x | 10% | u | 21µM* | -13%
CC(C)CCNC(=O)c1cccc(Nc2nc3ccccc3n3nnnc23)c1 | -13% | x | 0% | 18µM* | 21µM* | 3%
COCCN1CCN(c2c3c(nc4cc(-c5cccc(F)c5)nn24)CCC3)CC1 | -4% | -6% | 2% | 23µM* | u | -1%
CCOc1cc2[nH]c(=S)n(CCC(=O)NC3CCCCC3)c(=O)c2cc1OCC | x | -5% | x | -8% | u | x
